Several values for one entry are separate records, joined by “and”; a condition that tells them apart may be missing. Equal values may be shown once. Among all 5,500 compounds or so, about 2,000 (36%) were called active. Roughly 18% stayed inconclusive and do not appear here. Cut-off read from the data, not from the text of the source: active = normalized growth mostly below about 0.91 (no sharp cut-off); inconclusive = no clear call, values can overlap the other calls; inactive = mostly above about 0.92. The list shows a part of the results.
Experiment: chemical genetic growth profiling, strain panel (AID 1159580);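 note: tested at 20 µM; growth read once vehicle control cultures reached saturation at 30 °C; 1 = growth at the plate median or of vehicle wells; lower values mean less growth of the strain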
Details: S. cerevisiae deletion strains, growth OD

Measured: normalized growth

CC(C)NCC(O)c1ccc2ccccc2c1 (stereo not drawn)
inactive: locus YAL013W, strain DEP1, stronger effect = lower value 1.02 | locus YAL021C, strain ccr4, stronger effect = lower value 0.992 | locus YAL026C, strain drs2, stronger effect = lower value 1.01 | locus YAL030W, strain snc1, stronger effect = lower value 1 | locus YBL061C, strain skt5, stronger effect = lower value 0.998 | locus YBR009C, strain hhf1, stronger effect = lower value 0.985 | locus YBR021W, strain FUR4, stronger effect = lower value 1.02 | locus YBR023C, strain chs3, stronger effect = lower value 1 | locus YBR171W, strain sec66, stronger effect = lower value 1 | locus YBR229C, strain ROT2, stronger effect = lower value 1.01 | locus YBR231C, strain swc5, stronger effect = lower value 0.99 | locus YBR279W, strain paf1, stronger effect = lower value 0.998 | locus YCL011C, strain gbp2, stronger effect = lower value 1 | locus YCL016C, strain dcc1, stronger effect = lower value 1 | locus YCL029C, strain bik1, stronger effect = lower value 0.999 | locus YCL061C, strain MRC1, stronger effect = lower value 1.01 | locus YCL069W, strain vba3, stronger effect = lower value 1 | locus YCR088W, strain abp1, stronger effect = lower value 1.01 | locus YDL005C, strain med2, stronger effect = lower value 0.999 | locus YDL035C, strain GPR1, stronger effect = lower value 1.02 | locus YDL040C, strain nat1, stronger effect = lower value 0.987 | locus YDL074C, strain BRE1, stronger effect = lower value 1.04 | locus YDL101C, strain DUN1, stronger effect = lower value 1.01 | locus YDL134C, strain PPH21, stronger effect = lower value 1.02 | locus YDL185W, strain tfp1, stronger effect = lower value 1 | locus YDL192W, strain arf1, stronger effect = lower value 1 | locus YDR001C, strain nth1, stronger effect = lower value 1 | locus YDR069C, strain doa4, stronger effect = lower value 0.987 | locus YDR101C, strain arx1, stronger effect = lower value 1.01 | locus YDR137W, strain rgp1, stronger effect = lower value 0.987 | locus YDR159W, strain sac3, stronger effect = lower value 0.971 | locus YDR162C, strain NBP2, stronger effect = lower value 1.03 | locus YDR195W, strain ref2 0.966 | locus YDR297W, strain sur2, stronger effect = lower value 0.998 | locus YDR318W, strain mcm21, stronger effect = lower value 0.992 | locus YDR334W, strain swr1, stronger effect = lower value 1 | locus YDR335W, strain msn5, stronger effect = lower value 0.999 | locus YDR388W, stronger effect = lower value 0.994 | locus YDR392W, strain spt3, stronger effect = lower value 0.918 | locus YDR502C, strain sam2, stronger effect = lower value 0.995 | locus YEL003W, strain gim4, stronger effect = lower value 1.01 | locus YEL037C, strain rad23, stronger effect = lower value 1 | locus YEL061C, strain CIN8 (second series), stronger effect = lower value 0.996 | locus YEL061C, strain CIN8, stronger effect = lower value 1 | locus YER015W, strain faa2, stronger effect = lower value 0.992 | locus YER016W, strain bim1, stronger effect = lower value 0.997 | locus YER110C, stronger effect = lower value 0.994 | locus YER111C, strain swi4, stronger effect = lower value 1 | locus YER155C, strain BEM2 (second series), stronger effect = lower value 0.998 | locus YER155C, strain BEM2, stronger effect = lower value 1.01 | locus YER167W, strain BCK2, stronger effect = lower value 1.01 | locus YFR010W, strain ubp6, stronger effect = lower value 1 | locus YGL078C, strain dbp3, stronger effect = lower value 0.992 | locus YGL086W, strain mad1, stronger effect = lower value 1 | locus YGL167C, strain pmr1, stronger effect = lower value 1 | locus YGL173C, strain kem1, stronger effect = lower value 0.999 | locus YGL227W, strain vid30, stronger effect = lower value 0.992 | locus YGL240W, strain doc1, stronger effect = lower value 0.995 | locus YGL248W, strain PDE1, stronger effect = lower value 1.01 | locus YGL253W, strain hxk2, stronger effect = lower value 0.998 | locus YGR135W, strain pre9, stronger effect = lower value 0.983 | locus YGR252W, strain gcn5, stronger effect = lower value 0.973 | locus YHR013C, strain ard1, stronger effect = lower value 0.952 | locus YHR027C, strain rpn1, stronger effect = lower value 1 | locus YHR030C, strain SLT2, stronger effect = lower value 1.01 and 1.02 | locus YHR079C, strain IRE1 (second series), stronger effect = lower value 0.99 | locus YHR079C, strain IRE1, stronger effect = lower value 1.02 | locus YHR094C, strain hxt1, stronger effect = lower value 0.99 | locus YHR129C, strain ARP1, stronger effect = lower value 1.02 | locus YHR142W, strain chs7, stronger effect = lower value 1 | locus YHR200W, strain rpn10, stronger effect = lower value 0.994 | locus YIL066C, strain RNR3, stronger effect = lower value 1.02 | locus YIL073C, strain SPO22, stronger effect = lower value 1.01 | locus YIL125W, strain kgd1, stronger effect = lower value 0.999 | locus YIR030C, strain dcg1, stronger effect = lower value 0.998 | locus YJL092W, strain hpr5, stronger effect = lower value 1.01 | locus YJL095W, strain BCK1 (second series), stronger effect = lower value 0.999 | locus YJL095W, strain BCK1, stronger effect = lower value 1.02 and 1.03 | locus YJL115W, strain asf1, stronger effect = lower value 0.996 | locus YJL129C, strain trk1, stronger effect = lower value 1.01 | locus YJL134W, strain LCB3, stronger effect = lower value 1 | locus YJL154C, strain vps35, stronger effect = lower value 0.992 | locus YJL164C, strain tpk1, stronger effect = lower value 1 | locus YJL166W, strain qcr8, stronger effect = lower value 1 | locus YJL168C, strain set2, stronger effect = lower value 0.991 | locus YJL187C, strain SWE1 (second series), stronger effect = lower value 1.03 | locus YJL187C, strain SWE1, stronger effect = lower value 1 | locus YJR043C, strain POL32, stronger effect = lower value 1.05

— PubChem BioAssay AID1159580 (chemical genetic matrix, 2015)
